Screening results: PubChem BioAssay, The Scripps Research Institute Molecular Screening Center
Shown are actives, neighbours in structure and some others; about 4.1% of the full set was active somewhere.
DAX1 inh-1 = inhibitors of DAX1 repression of SF-1 activated StAR promoter | 1.1% of 370,000 active | HEK293T StAR-luciferase reporter, SF-1/DAX-1 repression relief | AID 652010 | inhibition, % at 6.8 µM;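 active = inhibition above the mean over all tested compounds plus 3 SD, cut at about 3.6% in these data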;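 note: 0% = DAX-1 cells with DMSO and 100% = cells lacking DAX-1 with DMSO; higher inhibition means more luminescence from relief of DAX-1 repression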
hcDAF-12 act = activates DAF-12 receptor from parasite H. contortus; HEK293 hcDAF-12 lit1-tk-luc reporter, luminescence; 0% DMSO, 100% Δ7-dafachronic acid; activation, % at 6.8 µM; 1.4% of 370,000 active; AID 652067;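 active = activation above the mean of all tested compounds plus 3 SD, cut at about 5.5% in these data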;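 note: 100% = response to 3 µM Δ7-dafachronic acid high control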
hgDAF12 agonist = activates the H. glycines DAF-12 receptor ligand-binding domain; HEK293 GAL4-hgDAF12 UAS-luciferase reporter, agonist luminescence; normalized to butyrate control; activation, % at 6.8 µM; 1.8% of 370,000 active;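 active = activation above a cutoff set at the mean of all screened compounds plus 3 SD, cut at about 10% in these data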;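 note: 0% = DMSO wells and 100% = sodium butyrate wells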
ssDAF-12 act = S. stercoralis DAF-12 activation, primary screen. 1% of 370,000 active. AID 652126. HEK293 ssDAF-12/GRIP1 lit1-tk-luc reporter, luminescence; % of 3 µM dafachronic acid response. activation, % at 6.8 µM;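 active = activation above the mean over all tested compounds plus 3 SD, cut at about 0.9% in these data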;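 note: 0% = DMSO-only wells and 100% = 3 µM delta7-dafachronic acid wells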
DAX1 inh-2 = inhibits human nuclear receptor DAX1 | P51843 | HEK293 Gal4-DAX1 luciferase reporter, luminescence | inhibition, % at 6.75 µM | 0.99% of 340,000 active;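 active = inhibition above the mean over all tested compounds plus 3 SD, cut at about 4.2% in these data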;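 note: 0% = DAX1-transfected cells with DMSO and 100% = empty-vector control cells with DMSO; inhibition shows as a rise in luminescence from relieved DAX1 repression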
Target sequence (P51843 207-470 limits assumed): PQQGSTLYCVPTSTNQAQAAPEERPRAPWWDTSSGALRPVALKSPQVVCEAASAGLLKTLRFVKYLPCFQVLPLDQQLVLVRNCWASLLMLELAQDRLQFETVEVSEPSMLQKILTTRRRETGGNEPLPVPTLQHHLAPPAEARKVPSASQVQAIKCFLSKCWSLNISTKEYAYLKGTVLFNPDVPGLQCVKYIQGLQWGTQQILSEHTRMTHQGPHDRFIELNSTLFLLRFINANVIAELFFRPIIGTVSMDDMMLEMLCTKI
DAX1 conf = confirmation of human DAX1 (NR0B1) inhibitors; shares compounds with DAX1 inh-1; HEK293T StAR-promoter luciferase reporter, SF-1/DAX-1 repression; AID 652134; inhibition, % at 6.8 µM; 87% of 2,400 active;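 active = inhibition above the average of every tested compound plus 3 SD, cut at about 3.8% in these data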;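 note: 0% = DAX-1 cells with DMSO and 100% = no DAX-1 control cells with DMSO; active compounds raise luminescence by relieving repression of the StAR reporter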
SF1 mutant ctr = nonselective inhibitor or artifact in SF-1 mutant DAX1 counter-screen; HEK293 StAR-luciferase, SF-1 AF2 mutant, luminescence; inhibition, % at 6.8 µM; shares compounds with DAX1 inh-1; 78% of 2,400 active; AID 652136;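 active = inhibition above the mean of all tested compounds plus 3 SD, cut at about 3% in these data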;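 note: 0% = DAX-1 transfected cells with DMSO and 100% = cells without DAX-1 with DMSO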
Active calls of the source: *; . = not tested or not shown.

SMILES | DAX1 inh-1 | hcDAF-12 act | hgDAF12 agonist | ssDAF-12 act | DAX1 inh-2 | DAX1 conf | SF1 mutant ctr
CCC(C)NS(=O)(=O)c1ccc(NC(=O)c2cccs2)cc1 (stereo unspecified) | -0.7 | -1.7 | 1.3 | -1.3 | 0.4 | . | .
CC(=O)c1c(C)[nH]c(C(=O)Nc2ccc(C)c(C)c2)c1C | 4.6* | 0.7 | 8.8 | 0.2 | 1.9 | 10.4* | 7.4*
N#Cc1ccccc1OCC(=O)Nc1cc(S(=O)(=O)N2CCCCC2)ccc1N1CCOCC1 | 6.0* | -1.5 | -1.9 | -1.0 | -0.7 | -1.1 | -2.0
Cc1[nH]c2ccc(C(=O)N3CCCCC3)cc2c1C | 6.3* | 1.6 | 11.3* | 0.7 | 2.9 | 9.5* | 3.6*
CCN(CC)c1ccc(S(=O)(=O)N2CCOCC2)cc1NC(=O)COC(=O)c1cccnc1SC | 5.3* | -0.3 | 1.5 | -1.3 | 0.7 | -0.7 | -0.1
CCOCC(=O)Nc1c(C(=O)Nc2ccc3c(c2)OCCO3)oc2ccccc12 | 7.0* | 0.7 | 10.0 | -0.2 | 0.1 | 6.3* | 3.1*
O=C(COC(=O)CCc1ccccc1)NC1CCS(=O)(=O)C1 (stereo unspecified) | 0.7 | 0.3 | 0.0 | -1.4 | 0.8 | . | .
O=C(/C=C/c1cccc([N+](=O)[O-])c1)Nc1ccccn1 | 1.3 | 2.4 | -0.2 | -1.6 | 1.9 | . | .
Fc1cccc(F)c1CSc1nc2ccccc2[nH]1 | 5.1* | 4.5 | 11.8* | 0.5 | 2.1 | 16.0* | 7.8*
CN(CCCOC(=O)CC1C=CCC1)C1CN(Cc2cn(Cc3ccccc3Cl)nn2)S(=O)(=O)C1 (stereo unspecified) | 0.2 | -0.5 | -0.9 | -0.9 | . | . | .
Cn1cccc1C(=O)OCC(=O)Nc1ccc2c(c1)OCCO2 | 7.1* | 4.0 | 10.8* | 0.4 | -0.4 | 12.1* | 7.0*
FC(F)(F)c1ccccc1Cc1c(-c2ccc(Cl)cc2)nc2ccc(Cl)cn12 | 4.8* | 1.1 | 11.6* | 0.6 | . | 4.1* | 3.8*
CC(C)(C)c1ccc(-c2nnc(SCC(=O)NCC3CCCO3)n2N)cc1 (stereo unspecified) | 6.5* | 0.6 | -1.1 | -0.7 | 1.2 | 2.7 | 1.2
Cc1cccc(C)c1NC(=O)C1(C)CSCC(=O)N1C1CCN(Cc2ccccc2)CC1 (stereo unspecified) | -0.5 | -1.2 | -2.0 | -0.8 | . | . | .
CCOC(=O)[C@@]12CN(C(=O)OC(C)(C)C)CC=C1N(Cc1ccc(OC)cc1)C(=O)[C@H]2CC(=O)NCc1ccc(C)o1 | -1.3 | -2.6 | -1.6 | -1.3 | . | . | .
CCn1c2ccccc2c2cc(NC(=O)COC(=O)c3cc(F)cc(F)c3)ccc21 | 0.6 | -1.5 | 0.6 | -0.5 | . | . | .
COc1cc(OC)cc(C(=O)Nc2ccc3nc4n(c(=O)c3c2)CCCCC4)c1 | 6.0* | -1.5 | 1.1 | -1.4 | -0.4 | 3.2 | 2.3
CC(=O)Nc1ccc(C(C#N)=Cc2ccc(N(C)CCC#N)cc2)cc1 | -3.4 | -4.7 | -0.4 | -1.4 | -0.2 | . | .
Cc1cc(C)c2nc(SCC(=O)N3CC(=O)Nc4ccccc43)c(C#N)cc2c1 | 4.8* | -1.8 | -1.9 | -0.6 | -1.5 | 10.5* | -7.5
O=C(CCn1nnc(-c2cccs2)n1)NCc1ccco1 | 0.3 | -1.1 | 2.5 | -0.7 | . | . | .
C=C1CCCC2OC(CC3=CC4/C(C)=C/CC(C)CC(/C=C(\C)C(O)C5CC(O)C(O)C(CCC(O)/C=C/C(C)=C/CCC6=NCCC(C3)C64C)O5)OC(=O)CC3OC(C(O)C1)C(O)C3O)CC(O)C2O (stereo unspecified) | 7.9* | 5.8* | -0.5 | 0.2 | . | 11.4* | -2.6
Cc1cccc(NC(=O)/C=C/c2ccc(Cl)cc2)n1 | 4.6* | 3.7 | 12.0* | -0.4 | 0.6 | 8.7* | 5.0*
O=C(c1ccc(-c2ccccc2Cl)o1)N1CCCCCCC1 | 5.4* | 2.1 | 10.8* | 0.1 | 3.9 | 8.4* | 6.1*
CC1(C)CC(=O)C2=C(C1)N(c1ccc(F)cc1)C(=O)CC2c1cccnc1 (stereo unspecified) | -0.1 | -1.5 | 0.4 | -1.7 | 0.7 | . | .
CCCCC(=O)NC(=S)NNC(=O)CC#N | 4.7* | -1.6 | -0.4 | -1.3 | 1.2 | 1.7 | 0.4
